Experimental data from PubChem BioAssay AID1159580 (chemical genetic matrix, 2015).
Where “and” joins values, the source holds several entries; their conditions need not be identical. Equal entries are not always repeated. The campaign covered roughly 5,500 compounds. About 2,000 (36%) were called active. Roughly 18% stayed inconclusive and do not appear here. Rule as the data show it: active = normalized growth mostly below about 0.91 (no sharp cut-off); inconclusive = no clear call, values can overlap the other calls; inactive = mostly above about 0.92. This is one part of the list.

Experiment: chemical genetic growth profiling, strain panel (AID 1159580);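 also: tested at 20 µM; growth read once vehicle control cultures reached saturation at 30 °C; 1 = growth at the plate median or of vehicle wells; lower values mean less growth of the strain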
Conditions: S. cerevisiae deletion strains, growth OD

Measured: normalized growth

CCn1nc(C(=O)O)c(=O)c2cc3c(cc21)OCO3
inactive: locus YAL013W, strain DEP1, hits give low values 1.01 | locus YAL021C, strain ccr4, hits give low values 1 | locus YAL026C, strain drs2, hits give low values 0.999 | locus YAL030W, strain snc1, hits give low values 1.01 | locus YAL040C, strain CLN3, hits give low values 0.955 | locus YBL061C, strain skt5, hits give low values 1.02 | locus YBR009C, strain hhf1, hits give low values 0.989 | locus YBR021W, strain FUR4, hits give low values 1.03 | locus YBR023C, strain chs3, hits give low values 1.03 | locus YBR171W, strain sec66, hits give low values 1 | locus YBR229C, strain ROT2, hits give low values 1.01 | locus YBR231C, strain swc5, hits give low values 1.03 | locus YBR279W, strain paf1, hits give low values 1 | locus YCL011C, strain gbp2, hits give low values 0.987 | locus YCL016C, strain dcc1, hits give low values 0.99 | locus YCL029C, strain bik1, hits give low values 1.01 | locus YCL069W, strain vba3, hits give low values 1.01 | locus YCR088W, strain abp1, hits give low values 1 | locus YDL005C, strain med2, hits give low values 0.998 | locus YDL035C, strain GPR1, hits give low values 1 | locus YDL040C, strain nat1, hits give low values 1.01 | locus YDL074C, strain BRE1, hits give low values 1.04 | locus YDL101C, strain DUN1, hits give low values 1.01 | locus YDL134C, strain PPH21, hits give low values 1 | locus YDL185W, strain tfp1, hits give low values 1.03 | locus YDL192W, strain arf1, hits give low values 1.03 | locus YDR001C, strain nth1, hits give low values 0.996 | locus YDR069C, strain doa4, hits give low values 1.02 | locus YDR101C, strain arx1, hits give low values 0.992 | locus YDR137W, strain rgp1, hits give low values 0.949 | locus YDR150W, strain NUM1, hits give low values 1.01 | locus YDR159W, strain sac3, hits give low values 0.959 | locus YDR162C, strain NBP2, hits give low values 1.01 | locus YDR195W, strain ref2 1.01 | locus YDR297W, strain sur2, hits give low values 1.01 | locus YDR318W, strain mcm21, hits give low values 1.02 | locus YDR334W, strain swr1, hits give low values 1 | locus YDR335W, strain msn5, hits give low values 1.01 | locus YDR363W, strain ESC2, hits give low values 0.967 | locus YDR388W, hits give low values 1.02 | locus YDR392W, strain spt3, hits give low values 0.987 | locus YDR502C, strain sam2, hits give low values 1.02 | locus YEL003W, strain gim4, hits give low values 1.02 | locus YEL037C, strain rad23, hits give low values 1.01 | locus YEL061C, strain CIN8 (second series), hits give low values 1.01 | locus YEL061C, strain CIN8, hits give low values 1.01 | locus YER002W, strain NOP16, hits give low values 1.02 | locus YER015W, strain faa2, hits give low values 1.02 | locus YER016W, strain bim1, hits give low values 0.996 | locus YER110C, hits give low values 1.02 | locus YER111C, strain swi4, hits give low values 1 | locus YER155C, strain BEM2 (second series), hits give low values 1.06 | locus YER155C, strain BEM2, hits give low values 0.999 | locus YER167W, strain BCK2, hits give low values 0.993 | locus YFR010W, strain ubp6, hits give low values 1.03 | locus YGL078C, strain dbp3, hits give low values 1.01 | locus YGL086W, strain mad1, hits give low values 1 | locus YGL167C, strain pmr1, hits give low values 1.03 | locus YGL173C, strain kem1, hits give low values 1.01 | locus YGL227W, strain vid30, hits give low values 1.01 | locus YGL240W, strain doc1, hits give low values 1.03 | locus YGL248W, strain PDE1, hits give low values 1.03 | locus YGL253W, strain hxk2, hits give low values 1.01 | locus YGR078C, strain PAC10, hits give low values 1.02 and 1.01 | locus YGR135W, strain pre9, hits give low values 1.04 | locus YGR252W, strain gcn5, hits give low values 1.05 | locus YHR013C, strain ard1, hits give low values 1 | locus YHR027C, strain rpn1, hits give low values 1.01 | locus YHR030C, strain SLT2, hits give low values 1.01 and 0.999 | locus YHR079C, strain IRE1 (second series), hits give low values 1.01 | locus YHR079C, strain IRE1, hits give low values 0.999 | locus YHR094C, strain hxt1, hits give low values 1.01 | locus YHR129C, strain ARP1, hits give low values 1 | locus YHR142W, strain chs7, hits give low values 1.01 | locus YHR200W, strain rpn10, hits give low values 1.03 | locus YIL066C, strain RNR3, hits give low values 1.01 | locus YIL073C, strain SPO22, hits give low values 1.04 | locus YIL125W, strain kgd1, hits give low values 1.01 | locus YIR030C, strain dcg1, hits give low values 1.01 | locus YJL092W, strain hpr5, hits give low values 1.02 | locus YJL095W, strain BCK1 (second series), hits give low values 1.02 | locus YJL095W, strain BCK1, hits give low values 1.04 and 0.983 | locus YJL115W, strain asf1, hits give low values 1.01 | locus YJL129C, strain trk1, hits give low values 1.02 | locus YJL134W, strain LCB3, hits give low values 1.01 | locus YJL154C, strain vps35, hits give low values 1.02 | locus YJL164C, strain tpk1, hits give low values 1 | locus YJL166W, strain qcr8, hits give low values 1.05 | locus YJL168C, strain set2, hits give low values 1.02 | locus YJL187C, strain SWE1 (second series), hits give low values 1.03 | locus YJL187C, strain SWE1, hits give low values 1.02 | locus YJR043C, strain POL32, hits give low values 0.999 | locus YJR066W, strain TOR1, hits give low values 0.974 | locus YJR075W, strain HOC1, hits give low values 1.03 | locus YKL009W, strain mrt4, hits give low values 1.03 | locus YKL068W, hits give low values 0.999 | locus YKL085W, strain MDH1 (second series), hits give low values 1.03 | locus YKL085W, strain MDH1, hits give low values 1.03 | locus YKL160W, strain elf1, hits give low values 1.02 | locus YKR001C, strain vps1, hits give low values 1 | locus YKR026C, strain gcn3, hits give low values 0.993 | locus YKR091W, strain srl3, hits give low values 1.02 | locus YLL001W, strain dnm1, hits give low values 1.02 | locus YLL026W, hits give low values 1 | locus YLL041C, strain sdh2, hits give low values 1.01 | locus YLR027C, strain aat2, hits give low values 1 | locus YLR039C, strain RIC1, hits give low values 0.967 | locus YLR058C, strain SHM2, hits give low values 1.02 | locus YLR102C, strain apc9, hits give low values 1.01 | locus YLR113W, strain HOG1, hits give low values 1 | locus YLR221C, strain rsa3, hits give low values 1.02 | locus YLR258W, strain gsy2, hits give low values 1.01 | locus YLR262C, strain YPT6 (second series), hits give low values 0.964 | locus YLR262C, strain YPT6, hits give low values 0.978 | locus YLR268W, strain sec22, hits give low values 1.02 | locus YLR320W, strain mms22, hits give low values 1 | locus YLR330W, strain CHS5, hits give low values 1.01 | locus YLR342W, strain FKS1 (second series), hits give low values 1.01 | locus YLR342W, strain FKS1, hits give low values 1.02 | locus YLR357W, strain rsc2, hits give low values 1.02 | locus YLR370C, strain arc18, hits give low values 1.02 | locus YLR371W, strain rom2, hits give low values 1.01 | locus YLR384C, strain iki3, hits give low values 1.01 | locus YLR418C, strain cdc73, hits give low values 1.07 | locus YML016C, strain PPZ1, hits give low values 1.01 | locus YML032C, strain rad52, hits give low values 1.03 | locus YML120C, strain ndi1, hits give low values 1 | locus YML124C, strain tub3, hits give low values 1.02 | locus YMR058W, strain fet3, hits give low values 1.01 | locus YMR078C, strain ctf18, hits give low values 1.02 | locus YMR125W, strain sto1, hits give low values 1.02 | locus YMR129W, hits give low values 1.01 | locus YMR205C, strain PFK2, hits give low values 1.02 | locus YMR223W, strain ubp8, hits give low values 1.03 | locus YMR231W, strain pep5, hits give low values 1.01 | locus YMR307W, strain GAS1, hits give low values 1.06 | locus YNL067W, strain RPL9B, hits give low values 1.03 | locus YNL071W, strain lat1, hits give low values 1 | locus YNL153C, strain GIM3, hits give low values 1.02 | locus YNL175C, strain NOP13, hits give low values 0.997 | locus YNL183C, strain NPR1, hits give low values 0.928 | locus YNL197C, strain WHI3, hits give low values 0.994 | locus YNL209W, strain ssb2, hits give low values 1 | locus YNL224C, strain SQS1, hits give low values 0.99 | locus YNL233W, strain BNI4, hits give low values 1.02 | locus YNL248C, strain rpa49, hits give low values 0.952 | locus YNL250W, strain rad50, hits give low values 1.02 | locus YNL271C, strain bni1, hits give low values 1.02 | locus YNL298W, strain CLA4, hits give low values 1.02 | locus YNL307C, strain MCK1, hits give low values 1.03 | locus YNL322C, strain KRE1 (second series), hits give low values 1.01 | locus YNR049C, strain mso1, hits give low values 1.01 | locus YNR052C, strain pop2, hits give low values 1.01 | locus YOL012C, strain htz1 1.6 | locus YOL147C, strain pex11, hits give low values 1.01 | locus YOR001W, strain rrp6, hits give low values 1.03 | locus YOR061W, strain CKA2, hits give low values 1.01 | locus YOR069W, strain VPS5, hits give low values 1.01 | locus YOR070C, strain gyp1, hits give low values 1 | locus YOR080W, strain dia2, hits give low values 1.03 | locus YOR083W, strain WHI5 (second series), hits give low values 0.976 | locus YOR083W, strain WHI5, hits give low values 1.05 | locus YOR106W, strain vam3, hits give low values 1.02 | locus YOR136W, strain idh2, hits give low values 1.02 | locus YOR144C, strain elg1, hits give low values 1.01 | locus YOR184W, strain ser1, hits give low values 1.03 | locus YOR231W, strain MKK1, hits give low values 1 | locus YOR265W, strain rbl2, hits give low values 1 | locus YOR270C, strain vph1, hits give low values 1.02 | locus YOR290C, strain snf2, hits give low values 1 | locus YOR316C, strain cot1, hits give low values 1.02 | locus YPL051W, strain arl3, hits give low values 1.02 | locus YPL055C, strain LGE1, hits give low values 1.04 and 1.01 | locus YPL078C, strain atp4, hits give low values 1.03 | locus YPL106C, strain sse1, hits give low values 0.989 | locus YPL240C, strain hsp82, hits give low values 0.999 | locus YPL241C, strain CIN2, hits give low values 1.01 | locus YPL256C, strain CLN2, hits give low values 0.998 | locus YPR119W, strain clb2, hits give low values 1.02 | locus YPR141C, strain kar3, hits give low values 1.01 | locus YPR163C, strain tif3, hits give low values 1.02 | locus YPR167C, strain met16, hits give low values 1.01 | strain wtn01, hits give low values 1.02
